This assay in a line: qHTS for Inhibitors of the Functional Ribonucleoprotein Complex (vRNP) of Lymphocytic Choriomeningitis Arenaviruses (LCMV): Viability assay - Alamar blue signal for LCMV Confirmatory Screen. (Quantitative high-throughput screening tests each substance at several concentrations.)

The values that follow come from PubChem BioAssay AID1347088 (National Center for Advancing Translational Sciences (NCATS), 2019).

Results filed as inconclusive are left out. A call without a number means that no potency is given here. A number with no mark means an inactive call. Active and inactive are the calls of the source. Calls follow the shape of the full dose curve.

Consider `CCCCC[C@H](O)/C=C/C=C/C/C=C\CCCC(=O)O`, for which the viability change, negative = toxic is -17.3% [at 0.666 µM]. Same read-out and setting: as for `CC(C)=CCC/C(C)=C/CC/C(C)=C/CC[C@]1(C)CCc2c(C)c(O)c(C)c(C)c2O1`, the figure is -1.54% [at 6 µM]. For `N#CC(=C(\N)Sc1ccccc1N)/C(C#N)=C(/N)Sc1ccccc1N`, the Potency result is “inactive”. The same measure, in the same setting: as for `Cc1ccccc1-n1c(Cn2nc(-c3cccc(O)c3)c3c(N)ncnc32)nc2cccc(C)c2c1=O`, the entry is “inactive”; as for `CN1C(C(=O)Nc2ccccn2)=C(O)c2ccccc2S1(=O)=O`, “inactive”; as for `Cn1cc(-c2ccncc2)c(-c2ccc(OCc3ccc4ccccc4n3)cc2)n1`, 38.5 µM (active). In the case of `C[C@]12CC[C@@H](O)C[C@H]1CC[C@@H]1[C@H]2CC[C@]2(C)C(=O)CC[C@@H]12`, the Potency result is “inactive”. Still for that read-out and setting: as for `CN(C)c1ccc(O)c2c1C[C@H]1C[C@H]3[C@H](N(C)C)C(=O)C(C(N)=O)=C(O)[C@@]3(O)C(=O)C1=C2O`, the entry is “inactive”; as for `Cc1ncc([N+](=O)[O-])n1CC(C)O` (stereo unspecified), “inactive”.

In the case of `CCC(c1ccc(O)cc1)C(CC)c1ccc(O)cc1` (stereo unspecified), the Potency result was “inactive”. The same measure, in the same setting: as for `CCOC(=O)OCC/C(SC(=O)OCC)=C(\C)N(C=O)Cc1cnc(C)nc1N`, the entry is “inactive”.
